Experimental data published in PubChem BioAssay (NCATS).
Inconclusive results are not listed. Active and inactive are the calls of the source. Unless noted, calls come from the whole dose curve; as a rule, active = well fitted curve in the direction sought with a large enough effect; inconclusive = small, poorly fitted or top-dose-only effect, or another doubt; inactive = no such curve, though single readings can be large; an effect the other way counts as inactive or inconclusive.

Assays:
[1] = Cell Viability - BJ (AID 421; calls by dose curve;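 note: potency is the fitted concentration of half-maximal effect; cells exposed to compound for 40 hours at 37 °C before readout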); conditions: BJ fibroblast viability, qHTS
Summary of the method: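 Quantitative HTS: ATP depletion in BJ cells after 40 hr compound exposure in complete culture medium, detected with CellTiter-Glo; AC50 from standard Hill fits.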

[2] = Cell Viability - Jurkat (AID 426;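 active = dose-dependent loss of cell ATP signal giving a full or clear fitted curve, ranked by lower potency value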; note: potency is the fitted concentration of half-maximal effect); conditions: qHTS
Summary of the method: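 qHTS, 1536-well; Jurkat E6-1, 5000 cells/well, complete medium; cpd 40 hr, 37 °C; CellTiter-Glo 20 min RT; luminescence. AC50 by Hill fit.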

[3] = Cell Viability - Hek293 (AID 427;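 active = compounds whose dose-response curve shows a full or clear partial loss of cell viability, called from curve shape rather than a numeric limit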;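 note: potency is the fitted concentration of half-maximal effect; cells exposed to compound for 40 hours at 37 °C before reading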); conditions: qHTS
Summary of the method: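 AC50 values derive from Hill-modelled concentration-response of ATP-based luminescence, normalized between DMSO-only and 100 uM tamoxifen controls. Cells were exposed in complete culture medium for 40 hr at 37 °C before detection.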

[4] = Cell Viability - HepG2 (AID 433; calls by dose curve;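 note: potency is the fitted concentration of half-maximal effect; potency for ATP loss meaning cytotoxicity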); conditions: qHTS
Summary of the method: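 Read-out is luciferase-based quantitation of cellular ATP as a measure of viable HepG2 cells after 40 h treatment at 37 °C. Signal decrease is scaled between DMSO-only and 100 uM tamoxifen controls, with AC50 fitted by the Hill equation.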

[5] = Cell Viability - SK-N-SH (AID 435; calls by dose curve;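 note: potency is the fitted concentration of half-maximal effect; compound exposure lasted 40 h at 37 °C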); conditions: SK-N-SH neuroblastoma cell viability qHTS
Summary of the method: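 Luminescent ATP signal served as the viability read-out after 40 hours of compound treatment of human neuroblastoma SK-N-SH cells. Concentration-response data, scaled between DMSO and 100 uM tamoxifen, gave AC50 values by standard Hill modeling.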

[6] = Cell Viability - N2a (AID 540); conditions: N2a mouse neuroblastoma cell viability; at 92.2 µM (top of the series);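 note: cells exposed to compound for 40 h at 37 °C; plate controls were DMSO alone for no effect and tamoxifen control for full effect; nearly all actives have a fitted effect of over 45% in size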
Summary of the method: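 Luminescent ATP signal (CellTiter-Glo, 20 min at room temperature) served as the viability read-out after N2a cells were treated with compounds for 40 hours at 37 °C. Concentration-response data were fitted to the Hill equation for AC50.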

[7] = Cell Viability - HUV-EC-C (AID 542); note: % is set by controls: 0 for no effect and ±100 for the full control effect; nearly all actives have a fitted effect of over 35% in size
Summary of the method: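 qHTS cytotoxicity: HUV-EC-C, 1000 cells/well, 5 hr settle, compound 40 hr 37 °C, CellTiter-Glo, luminescence. AC50 via Hill equation.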

[8] = Cell Viability - H-4-II-E (AID 543); note: % is set by controls: 0 for no effect and ±100 for the full control effect; nearly all actives have a fitted effect of over 35% in size
Summary of the method: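 Luminescent ATP signal (CellTiter-Glo) served as the viability read-out, with cytotoxicity seen as a concentration-dependent ATP drop. Cells were treated for 40 hours in complete medium. AC50 values derive from Hill-equation modelling.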

[9] = Cell Viability - SH-SY5Y (AID 544);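 note: 0% = DMSO alone and -100% = 100 µM tamoxifen; nearly all actives have a fitted effect of over 55% in size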
Summary of the method: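 Luminescent ATP read-out (CellTiter-Glo) measures loss of viable SH-SY5Y neuroblastoma cells after 40 hr compound exposure at 37 °C. AC50 values derive from standard Hill modelling of qHTS concentration-response data.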

[10] = Cell Viability - Renal Proximal Tubule (AID 545);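 note: 0% = DMSO only and -100% = 100 µM tamoxifen; nearly all actives have a fitted effect of over 40% in size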
Summary of the method: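 Luminescent ATP signal (CellTiter-Glo) served as the viability read-out after 40 hr compound exposure of freshly isolated rat proximal tubule cells at 37 °C. Concentration-dependent ATP loss was fitted with the Hill equation to give AC50.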

[11] = Cell Viability - Mesenchymal (AID 546);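 note: cells exposed to compound for 40 hours before reading; 0% = DMSO only and -100% = 100 µM tamoxifen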
Summary of the method: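 AC50 values reflect the drop in intracellular ATP in a human kidney mesenchymal line derived from normal glomeruli. Treatment lasts 40 hr at 37 °C in complete medium, and the signal comes from CellTiter-Glo luminescence.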

[12] = Cellular Toxicity (caspase-3) HepG2 (AID 654);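 note: cells exposed to compound for 16 hours before reading; 0% = DMSO alone and 100% = caspase signal from 100 µM tamoxifen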
Summary of the method: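 Cells plated 5 hr at 37 °C, compound added, incubated 16 hr at 37 °C. Caspase-Glo 3/7 reagent followed, 20 min at room temperature, then luminescence read. Activation scored as signal increase; AC50 from Hill fit.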

[13] = Cellular Toxicity (caspase-3) Jurkat (AID 655);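 note: cells exposed to compound for 16 h at 37 °C before reading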
Summary of the method: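 5000 Jurkat cells/well; compound 16 hr, 37 °C; Caspase-Glo 3/7 added, 20 min RT; luminescence read. Norm: DMSO = 0%, tamoxifen 100 uM = 100%. AC50, Hill model.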

[14] = Cellular Toxicity (caspase-3) HUV-EC-C (AID 656);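 note: 0% = DMSO basal and 100% = 100 µM tamoxifen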
Summary of the method: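 qHTS; HUV-EC-C, 1000 cells/well; 5 hr settle, 16 hr cmpd, 37°C; Caspase-Glo 3/7, 20 min RT; luminescence. Norm: DMSO = 0%, tamoxifen 100 uM = 100%. Hill-fit AC50.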

[15] = Cellular Toxicity (caspase-3) SHSY5Y (AID 657);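 note: cells exposed to compound for 16 hours at 37 °C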
Summary of the method: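 qHTS, SH-SY5Y, 1500 cells/well, 5 h pre-incubation 37 °C; compound 16 h 37 °C; Caspase-Glo 3/7 1 h RT; luminescence. Norm.: DMSO = 0, 10 uM staurosporine = 100%. Hill fit → AC50.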

[16] = Cellular Toxicity (caspase-3) MRC-5 (AID 659);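 note: 0% = DMSO basal and 100% = 10 µM staurosporine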
Summary of the method: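 Concentration-dependent caspase 3/7 activation is measured in human normal lung fibroblasts (MRC-5) following 16-hour treatment. AC50 values come from standard Hill-equation modeling of luminescence normalized to DMSO and 10 uM staurosporine.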

[17] = Cellular Toxicity (caspase-3) Mesangial (AID 660);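 note: combined caspase 3 and 7 activity read by Caspase-Glo luminescence; cells exposed to compound for 16 h before the caspase read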
Summary of the method: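 Mesangial cells, 1000/well, 5 h settle at 37 °C; compound 16 h, 37 °C; Caspase-Glo 3/7 reagent 20 min RT; luminescence. Norm.: DMSO = 0%, tamoxifen 100 uM = 100%. AC50, Hill fit.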

[18] = Cellular Toxicity (caspase-3) SK-N-SH (AID 661);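 note: 0% = DMSO basal and 100% = 10 µM staurosporine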
Summary of the method: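 Human neuroblastoma SK-N-SH, 1500 cells/well, 5 hr pre-incubation, then compound 16 hr, 37 °C. Caspase-Glo 3/7 reagent, 1 hr RT, luminescence. Norm. to DMSO/10 uM staurosporine; Hill-fit AC50.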

[19] = Cellular Toxicity (caspase-3) H-4-II-E (AID 663);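 note: 0% = DMSO basal and 100% = 100 µM tamoxifen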
Summary of the method: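 Apoptosis induction is scored as increased luminescence from caspase 3/7 substrate cleavage in rat hepatoma H-4-II-E cells exposed to compound for 16 hr. Activity is scaled between DMSO and 100 uM tamoxifen.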

[20] = Cellular Toxicity (caspase-3) Hek293 (AID 664);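 note: cells exposed to compound for 16 h at 37 °C before readout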
Summary of the method: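 Cells plated, 5 hr at 37 °C; compounds added; 16 hr at 37 °C; Caspase-Glo 3/7 reagent, 20 min RT; luminescence read. Activation expressed relative to DMSO and 100 uM tamoxifen, AC50 by Hill model.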

[21] = Cellular Toxicity (caspase-3) N2a (AID 665);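 note: compound exposure lasted 16 h at 37 °C before readout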
Summary of the method: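 N2a cells, 1500/well, 5 h settle at 37 °C; cpd 16 h, 37 °C; Caspase-Glo 3/7, 1 h RT; luminescence. Norm: DMSO = 0, 10 uM staurosporine = 100%. AC50, Hill fit.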

[22] = Cellular Toxicity (caspase-3) Renal Proximal Tubule (AID 667);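 note: cells exposed to compound for 16 hours at 37 °C before detection; 0% = DMSO basal and 100% = 10 µM staurosporine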
Summary of the method: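 AC50 derived by standard Hill fit of concentration-response data, normalized between DMSO basal and 10 uM staurosporine as 100% stimulation. Cells: primary rat kidney proximal tubule, 16 h treatment at 37 °C.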

[23] = biological target: Cytochrome P450 3A4 (Homo sapiens) (UniProt P08684); assay: qHTS Assay for Inhibitors and Substrates of Cytochrome P450 3A4 (AID 884); note: % is set by controls: 0 for no effect and ±100 for the full control effect; nearly all actives have a fitted effect of over 50% in size
Cytochrome P450 3A4 (Homo sapiens), sequence (P08684 whole entry, looked up): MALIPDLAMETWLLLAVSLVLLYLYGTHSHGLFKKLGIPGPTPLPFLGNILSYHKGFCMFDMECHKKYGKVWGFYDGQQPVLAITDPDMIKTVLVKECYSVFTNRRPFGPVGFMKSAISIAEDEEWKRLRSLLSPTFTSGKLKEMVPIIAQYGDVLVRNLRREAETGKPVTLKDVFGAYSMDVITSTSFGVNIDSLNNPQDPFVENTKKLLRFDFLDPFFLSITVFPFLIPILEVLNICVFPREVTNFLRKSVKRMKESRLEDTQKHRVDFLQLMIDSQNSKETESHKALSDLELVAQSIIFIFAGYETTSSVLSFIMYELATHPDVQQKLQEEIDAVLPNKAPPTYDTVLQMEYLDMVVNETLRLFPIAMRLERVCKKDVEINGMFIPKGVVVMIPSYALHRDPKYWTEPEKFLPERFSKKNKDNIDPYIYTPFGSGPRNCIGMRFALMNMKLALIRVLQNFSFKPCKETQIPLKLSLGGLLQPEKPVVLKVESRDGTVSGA
Summary of the method: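 20 nM human CYP3A4 with 25 uM Luciferin-PPXE (at KM) in 200 mM KPO4, preincubated 10 min with compound; NADPH regeneration started a 60 min RT reaction. Luciferin detected by luminescence, normalized to 57 uM ketoconazole as full inhibition.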

[24] = Cell Viability - LYMP2-001 (AID 921);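 note: 0% = DMSO only and full inhibition = tetraoctylammonium bromide control wells; nearly all actives have a fitted effect of over 70% in size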
Summary of the method: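 Steps: seed 2500 lymphoblastoid cells/well; 5 hr, 37 C; add compound; 24 hr, 37 C; CellTiter-Glo reagent, 30 min room temperature; read luminescence. Concentration-response modeled by Hill equation for AC50.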

[25] = MultiTox-Fluor Cytotoxicity Assay - LYMP1-001 - Dead Cells (AID 946);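 note: 0% = DMSO and 100% = tetraoctylammonium bromide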
Summary of the method: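 In this qHTS, 15 uM tetraoctylammonium bromide defined 100% and DMSO defined basal activity. Lymphoblastoid cells (LYMP1-001, 2500 per well) received compound for 16 hr at 37 C before a fluorogenic dead-cell substrate readout at 485/520 nm.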

[26] = MultiTox-Fluor Cytotoxicity Assay - LYMP1-001 - Live Cells (AID 947);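 note: 0% = DMSO only and full inhibition = tetraoctylammonium bromide control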
[27] = Cell Viability - LYMP1-002 - Assay at 16 hr (AID 948);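 note: 0% = DMSO alone and full effect = 92 µM tetraoctylammonium bromide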
Summary of the method: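 Seed 2500 LYMP1-002 cells per well in complete medium and hold 5 hr at 37 C. Add compound across a concentration series and incubate 16 hr at 37 C. Add CellTiter-Glo, wait 30 min at room temperature, read luminescence.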

[28] = MultiTox-Fluor Cytotoxicity Assay - LYMP1-002 - Live Cells (AID 955); note: % is set by controls: 0 for no effect and ±100 for the full control effect
Summary of the method: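 Read-out is live-cell protease activity (cell-permeant GF-AFC substrate, fluorescence Ex/Em=405/510), where a decrease indicates acute toxicity. Human lymphoblastoid cells were treated 16 hours at 37 C in a concentration series, and AC50 values came from standard Hill modelling.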

[29] = MultiTox-Fluor Cytotoxicity Assay - LYMP1-003 - Dead Cells (AID 961);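 note: 0% = DMSO and 100% = tetraoctylammonium bromide; nearly all actives have a fitted effect of over 70% in size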
Summary of the method: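 Acute toxicity is scored as increased dead-cell protease activity in human lymphoblastoid LYMP1-003 cells after 16 h compound exposure in complete culture medium. Activity is normalized to DMSO basal and 15 uM tetraoctylammonium bromide as full response.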

[30] = MultiTox-Fluor Cytotoxicity Assay - LYMP1-003 - Live Cells (AID 962);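 note: cells exposed to compound for 16 hours at 37 °C; 0% = DMSO only and full loss = 92 µM tetraoctylammonium bromide; cytotoxic hits lower the live-cell protease signal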
Summary of the method: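 qHTS, 1536-well; 2500 cells/well LYMP1-003; 5 hr 37 C settle; cpd 16 hr 37 C; MultiTox-Fluor reagent 60 min RT; live-cell protease fluor. 405/510; Hill-fit AC50; tetraoctylammonium bromide pos. ctrl.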

[31] = Cell Viability - LYMP1-003 - Assay at 24 hr (AID 963);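 note: plate controls were DMSO only for no effect and tetraoctylammonium bromide positive control for full effect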
Summary of the method: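 Cells seeded at 2500/well, 5 hr at 37 C; compounds added; 24 hr at 37 C; CellTiter-Glo added, 30 min room temperature; luminescence read. Decrease in ATP taken as cytotoxicity, AC50 from Hill modelling.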

[32] = Cell Viability - LYMP1-003 - Assay at 40 hr (AID 964); note: % is set by controls: 0 for no effect and ±100 for the full control effect; nearly all actives have a fitted effect of over 60% in size
Summary of the method: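 Cells were seeded at 2500 per well and incubated 5 hr at 37 C. Compounds were added across a concentration series and left 40 hr at 37 C. CellTiter-Glo was added for 30 min at room temperature before luminescence reading.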

[33] = Cell Viability - LYMP2-003 (AID 965);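 note: cells exposed to compounds for 24 h before reading; 0% = DMSO only and full effect = 92 µM tetraoctylammonium bromide; nearly all actives have a fitted effect of over 50% in size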
Summary of the method: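 Seed 2500 lymphoblastoid cells/well; incubate 5 hr, 37 C; add compounds; incubate 24 hr, 37 C; add CellTiter-Glo, 30 min RT; read luminescence. AC50 from Hill fit.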

[34] = Cell Viability - LYMP2-005 (AID 967);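 note: plate controls were DMSO only for no effect and 92 µM tetraoctylammonium bromide control for full effect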
Summary of the method: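 Acute cytotoxicity is scored as a concentration-dependent drop in intracellular ATP in human lymphoblastoid LYMP2-005 cells after 24 h compound treatment. ATP is quantified by luciferase luminescence, and AC50 is derived by Hill-equation modelling.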

[35] = Cell Viability - LYMP2-009 (AID 968);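 note: 0% = DMSO alone and the full-kill end = tetraoctylammonium bromide at 92 µM; nearly all actives have a fitted effect of over 55% in size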
[36] = Cell Viability - LYMP2-011 (AID 969);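 note: 0% = DMSO only and full inhibition = 92 µM tetraoctylammonium bromide; nearly all actives have a fitted effect of over 60% in size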
Summary of the method: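 2500 cells/well, 5 hr 37 C; compound added, 24 hr 37 C; CellTiter-Glo 30 min RT; luminescence. qHTS concentration-response, Hill-equation AC50. Tetraoctylammonium bromide positive control.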

[37] = Cell Viability - LYMP2-013 (AID 970);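 note: 0% = DMSO only and full inhibition = tetraoctylammonium bromide control; nearly all actives have a fitted effect of over 55% in size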
Summary of the method: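 qHTS; 2500 lymphoblastoid cells/well; 5 hr 37 C settle; cpd 24 hr 37 C; CellTiter-Glo, 30 min RT; luminescence. AC50 = Hill fit.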

[38] = Cell Viability - LYMP2-015 (AID 971)
Summary of the method: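 Luminescent ATP read-out (CellTiter-Glo) served as the viability measure after lymphoblastoid cells were exposed to compounds for 24 hours at 37 C. Concentration-response data were fitted with the Hill equation to give AC50.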

[39] = Cell Viability - LYMP2-017 (AID 972)
Summary of the method: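 2500 cells/well, 5 h 37 C; cpd 24 h 37 C in complete medium; CellTiter-Glo, 30 min RT; luminescence (ATP). AC50 via Hill fit, qHTS.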

[40] = Cell Viability - LYMP2-019 (AID 973)
Summary of the method: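 Luminescent ATP read-out (CellTiter-Glo, 30 min room temperature) served as the viability measure after 24 hr treatment of lymphoblastoid cells at 37 C. Concentration-response data were fitted to the Hill equation for AC50.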

[41] = Cell Viability - LYMP2-021 (AID 974)
Summary of the method: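 Plate 2500 lymphoblastoid cells per well and incubate 5 hr at 37 C. Add compounds over a concentration range and incubate 24 hr at 37 C. Add CellTiter-Glo, wait 30 min at room temperature, read luminescence.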

[42] = Cell Viability - LYMP2-023 (AID 975)
Summary of the method: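 2500 cells/well, 5 hr 37 C; cpd 24 hr 37 C; CellTiter-Glo, 30 min RT; luminescence. qHTS conc-response, Hill fit -> AC50. Pos ctrl tetraoctylammonium bromide.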

O=Cc1ccccc1
inactive: Potency [1] > 92 µM | Potency [2] > 92 µM | Potency [3] > 92 µM | Potency [4] > 92 µM | Potency [5] > 92 µM | activity change, negative = cytotoxicity [6] 6.11% | outcome [7] | outcome [8] | outcome [9] | outcome [10] | outcome [11] | outcome [12] | outcome [13] | outcome [14] | outcome [15] | outcome [16] | outcome [17] | outcome [18] | outcome [19] | outcome [20] | outcome [21] | outcome [22] | Potency [23] | outcome [24] | Potency [25] | outcome [26] | outcome [27] | outcome [28] | Potency [29] | outcome [30] | outcome [31] | Potency [32] | outcome [33] | outcome [34] | outcome [35] | outcome [36] | outcome [37] | outcome [38] | outcome [39] | outcome [40] | outcome [41] | outcome [42]
